FLuc counter: firefly luciferase modulation, counter-screen for miR-21 project; actives 6.9% (n = 360,000); P08659; Potency, µM (top dose mostly 57.5 µM), inactives show top-dose activity change, negative = inhibition, most hits filed as inhibitors; purified FLuc, Km substrates, luminescence inhibition;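 further: plate controls were vehicle for no effect and reference inhibitor for full effect; nearly all actives have a fitted effect of over 55% in size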
Target sequence (P08659 whole entry, looked up): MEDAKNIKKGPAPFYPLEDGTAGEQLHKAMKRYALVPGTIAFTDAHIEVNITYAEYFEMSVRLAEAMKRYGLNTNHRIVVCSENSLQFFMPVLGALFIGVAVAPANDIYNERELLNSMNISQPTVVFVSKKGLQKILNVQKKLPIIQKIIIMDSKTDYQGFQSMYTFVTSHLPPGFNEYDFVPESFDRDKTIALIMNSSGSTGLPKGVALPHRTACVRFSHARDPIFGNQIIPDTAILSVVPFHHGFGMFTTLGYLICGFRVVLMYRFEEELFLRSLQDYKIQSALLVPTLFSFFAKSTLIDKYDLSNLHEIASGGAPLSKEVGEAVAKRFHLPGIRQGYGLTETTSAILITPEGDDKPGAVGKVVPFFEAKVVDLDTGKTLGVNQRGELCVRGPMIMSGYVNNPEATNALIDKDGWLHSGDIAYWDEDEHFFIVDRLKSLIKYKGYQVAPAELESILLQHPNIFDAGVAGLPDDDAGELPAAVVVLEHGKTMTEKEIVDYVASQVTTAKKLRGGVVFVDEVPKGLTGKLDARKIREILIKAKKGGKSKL
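Purified P. pyralis luciferase (10nM final) with 10uM D-luciferin and 10uM ATP (Km levels) in 50mM Tris acetate pH 7.5, 10mM Mg acetate, 0.01% Tween-20, 0.05% BSA; qHTS 6-point titration, ~60 µM downward; luminescence read.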
Luc counter: Kinase-Glo luciferase inhibition (counter-screen) | Q27757 | Kinase-Glo luciferase, ATP luminescence, 8 min | Potency, µM (top dose mostly 38.3 µM), for the others: at the top dose activity change, negative = inhibition, usual class: inhibitors | actives 0.28% (n = 200,000) | AID 1379; further: on the % scale 0 is the no-effect control and ±100 the full control effect; nearly all actives have a fitted effect of over 60% in size
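Luminescence was the read-out, taken after 8-minute incubation at ambient temperature. Luciferase turned over luciferin with 10 uM ATP in imidazole pH 7.2 buffer containing KCl, MgCl2, Tween 20 and BSA.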
Rab9 promoter act: activates the Rab9 promoter; Huh7 Rab9 promoter-luciferase reporter, luminescence, 24 h; Potency, µM (highest dose often 9.22 µM), inactives show top-dose activation, negative = inhibition, usual class: activators; actives 2.8% (n = 320,000); AID 485297; further: % of control where 0% means no effect; nearly all actives have a fitted effect of over 60% in size
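Huh7 cells stably carrying a Rab9 promoter-luciferase reporter, 1500 cells per well in OP-MEM I with 10% FBS, treated with compound 24 hours at 37C. Luciferase activity read by luminescence after 10 minutes with Amplite reagent.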
ELG1 genotoxic: inducers of genotoxicity in HEK293T ELG1-luciferase cells; Potency, µM (doses to about 46 µM), inactives show at the top dose activity change, positive = activation, actives largely listed as activators; actives 1.3% (n = 330,000); HEK293T ELG1-luciferase reporter, luminescence, 16 h; further: % of control where 0% means no effect; nearly all actives have a fitted effect of over 60% in size
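After overnight (16 hr) compound treatment at 37 °C, ELG1-luciferase HEK293T cells were lysed with ONE-Glo; luminescence quantified 30 min later at room temperature.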
NPC1 prom act: NPC1 promoter activation. Potency, µM (titrated, usually from 9.22 µM), for the others: at the highest dose activation, usual class: activators. AID 485313. actives 2.4% (n = 320,000). Huh7 NPC1 promoter luciferase reporter, 24 h; further: % of control where 0% means no effect; nearly all actives have a fitted effect of over 60% in size
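In 1536-well qHTS, Huh7 cells harboring an NPC1 promoter–luciferase construct received compound for 24 h; activation was quantified by luminescence following luciferase reagent addition.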
SMN2 splice enh: increases expression of the SMN2 splice variant; HEK293 SMN2-luciferase splicing reporter, luminescence, 30-36 h; Potency, µM (doses to about 46.1 µM), inactives show at the top dose activity change, positive = activation, usual class: activators; actives 2.8% (n = 210,000); AID 1458; further: % of control where 0% means no effect; nearly all actives have a fitted effect of over 55% in size
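HEK293 cells carry an SMN2 […]–luciferase reporter in which exon 7 inclusion puts luciferase in frame. Cells were plated 10-12 h before compound addition, then incubated 30-36 h at 37C. ONE-Glo luminescence was read; sodium butyrate at 4.5 mM final served as control.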
* hit, by the source's call; ? = inconclusive; nt = not tested or not shown; ! = not active in a repeat; [ ] = another dose, or the depositor's remark. In the library only some 7.5% were active in any assay of this set; here they are far more common. The call rests on the fitted dose curve; in most records, active means well fitted curve in the direction sought with a large enough effect; inconclusive means small, poorly fitted or top-dose-only effect, or another doubt; inactive means no such curve, though single readings can be large; an effect the other way counts as inactive or inconclusive. Potency means the concentration at half of the fitted maximal effect.

SMILES	FLuc counter	Luc counter	Rab9 promoter act	ELG1 genotoxic	NPC1 prom act	SMN2 splice enh
CCOC(=O)Cc1ccc(NC(=O)c2ccccc2Br)cc1	19µM*	-3%	12%	10%	14%	24%
Cc1c(C(=O)Nc2cccc([N+](=O)[O-])c2)cnn1-c1ccccc1	9.5µM*	nt	2.5µM*	?	2.8µM*	nt
CC(=O)N1CCCC(C(=O)c2ccc(Oc3ccccc3)cc2)C1 (stereo not given)	?	-1%	0%	1%	0%	nt
CCc1ccc(C(=O)COC(=O)CNC(=O)Cc2ccccc2)cc1	17µM*	nt	1%	3%	3%	nt
Cn1c(=O)n(C)c2cc(/C=C3/SC(=O)N(CC(=O)N4CCOCC4)C3=O)ccc21	-23%	-1%	-4%	?	-1%	7%
O=[N+]([O-])c1cccc(-c2nc(NCc3ccccc3)c3ccccc3n2)c1	0%	1%	14%	2%	-3%	-16%
COc1ccccc1NC(=O)C1=C(C)Nc2nc(-c3ccco3)nn2C1c1cccc(C)c1 (stereo not given)	-7%	nt	nt	nt	nt	-6%
COc1ccc(N2CCN(C(=O)CN3C(=O)NC(C)(C4CC4)C3=O)CC2)cc1 (stereo not given)	nt	nt	-2%	1%	5%	nt
Cc1ccc(-c2nc(Nc3ccc(N4CCOCC4)cc3)c3ccccc3n2)cc1	24µM*	nt	-3%	-7%	0%	nt
Cc1nc2nc(Cc3ccccc3)[nH]n2c(=O)c1Cc1ccccc1	-1%	1%	-4%	1%	-2%	-8%
CCOC(=O)c1c(NC(=O)C(C)Sc2cn(CCNC(=O)c3ccc(OC)c(OC)c3)c3ccccc23)sc2c1CCC2 (stereo not given)	-3%	nt	nt	nt	nt	9%
O=C(CSC(=S)N1CCCC1)c1ccccc1	1.1µM*	nt	0.4µM*	0.58µM*	0.63µM*	nt
O=C(/C=C/Nc1ccc(F)cc1Br)c1ccccc1	0.085µM*	?	0.11µM*	0.16µM*	0.5µM*	-45%
Cc1ccc(N2NC(=O)/C(=C/c3ccc(-c4ccc(Cl)c(C(=O)O)c4)o3)C2=O)cc1C	17µM*	nt	0%	0%	-6%	nt
Cc1[nH]c2ccccc2c1C(=O)/C=C/c1ccccc1	4.8µM*	5%	?	14%	3.2µM*	28%
Cc1nc2cc(NC(=O)NCCC3=CCCCC3)ccc2o1	12µM*	0%	3.5µM*	15µM*	4µM*	nt
O=C(NCCc1nc(-c2ccccc2)cs1)c1ccc(Br)cc1	15µM*	-2%	-6%	0%	-6%	-5%[1.84 µM]
CCc1cccc2c(C(=O)COC(=O)c3nn(C)c(=O)c4ccccc34)c[nH]c12	13µM*	-1%	-1%	-19%	-2%	-3%
COc1ccccc1NC(=O)CSc1cn(CC(=O)N2CCCC2)c2ccccc12	-9%	nt	nt	nt	nt	nt
COc1ccc(Br)cc1Cn1nnc(C(=O)Nc2ccc3c(c2)OCCO3)c1N	?	nt	-2%	-7%	0%	nt
O=[N+]([O-])c1cc(-c2nc(-c3ccccn3)no2)ccc1NCc1ccccc1	-18%	nt	nt	nt	nt	nt
COc1c(O)ccc(/C=N/NC(=O)c2ccc3c(c2)OCCO3)c1[N+](=O)[O-]	2.7µM*	nt	?	?	?	nt
Cn1cccc1C(=O)NC(=O)COC(=O)C12CC3CC(CC(O)(C3)C1)C2	6µM*	-17%	17%	9.2µM*	14%	7%
Cc1ccc(C(=O)OCCc2c(C)[nH]n(-c3ccccc3)c2=O)cc1	13µM*	0%	2%	0%	-4%	-22%
Cc1nc(C)c(-c2csc(Nc3ccc(N)cc3)n2)s1	11µM*	nt	22%	4%	?	nt
SMILES	FLuc counter	Luc counter	Rab9 promoter act	ELG1 genotoxic	NPC1 prom act	SMN2 splice enh
Cc1ccc(C)c(Cn2c(=O)n(CCc3ccccc3)c(=O)c3c(C)c(C)sc32)c1	0%	nt	nt	nt	nt	8%
CCC(COC)NC(=O)c1ccc(OC)c(OC2CCN(C(C)=O)CC2)c1 (stereo not given)	-1%	nt	-2%	7%	-5%	nt
O=C(c1cccs1)N(c1ccc(Br)cc1)C1C=CS(=O)(=O)C1 (stereo not given)	-1%	0%	-1%	-3%	-4%	8%
CCN(CC)c1ccc(C(=O)O)cc1	5%	1%	-4%	2%	0%	1%
CCCc1nn2c(=O)cc(COC(=O)c3ccc(NC(=O)c4cccs4)cc3)nc2s1	0%	nt	nt	nt	nt	nt
CCc1ccc(Nc2nc(C)cc(C)n2)cc1	12µM*	nt	5µM*	?	?	nt
O=C(Nc1ccc2nc(-c3ccccc3)[nH]c2c1)c1cccs1	5.4µM*	-4%	?	?	20%	-23%
CC1CCCC2(C1)NC(=S)c1c(sc3c1CCCC3)N2 (stereo not given)	24µM*	1%	-5%	29%	-4%	-21%
COc1ccc(C(=O)Nc2cccc3ccccc23)cc1	19µM*	nt	?	13%	?	nt
COc1ccc(/C=N\NC(=O)C2CCCC2)cc1Br	5%	nt	-1%	1%	-3%	nt
CC(C)(C)c1ccc(-c2nc(C#N)c(NCCCn3ccnc3)o2)cc1	21µM*	nt	-1%	-2%	-4%	nt
Cc1ccc(-c2nc(NCc3ccco3)c3ccccc3n2)cc1	?	-3%	-6%	-1%	0%	15%
COc1cc(C(=O)NCc2ccc(-c3nc4ccccc4s3)cc2)cc(OC)c1OC	0.6µM*	-4%	?	?	23%	18µM*
COc1ccc(NC(=O)c2c(NCc3ccc(OC)c(OC)c3OC)sc3c2CCC3)c(OC)c1	-4%	nt	nt	nt	nt	nt
Cc1cc(/C=C2\C(=N)N3C(SCc4ccccc4)=NSC3=NC2=O)c(C)n1Cc1ccccc1	21µM*	-1%	-1%	0%	-1%	-10%
Nc1nonc1C(=O)N/N=C/c1ccc(Br)o1	19µM*	nt	-2%	0%	-2%	nt
C=CCc1c(C)nc(-c2ccccc2)nc1N/N=C(\C)c1ccc(N)cc1	12µM*	-1%	-17%	-1%	-5%	-29%
Cc1ccccc1OCc1nc2c3cnn(-c4ccccc4Br)c3ncn2n1	?	nt	nt	nt	nt	1%
COc1cccc(CNC(=O)c2ccc(NC(=O)N3CCCCc4ccccc43)cc2)c1	-10%	nt	nt	nt	nt	nt
CCOc1ccc(S(=O)(=O)c2c(C(=O)c3ccc(C)cc3)cnc3cc4c(cc23)OCCO4)cc1	6%	-1%	-5%	1%	1%	-19%
Cn1c(/C=N/Nc2nc3ccccc3[nH]2)nc2ccccc21	1.5µM*	-6%	3.5µM*	1.2µM*	?	4µM*
O=C(Nc1ccc(OC(F)(F)F)cc1)C1CCN(S(=O)(=O)c2ccc3[nH]c(=O)ccc3c2)CC1	1%	nt	nt	nt	nt	nt
Cc1ccc2c(c1)/C(=N/O)CCS2	-1%	-3%	-3%	-1%	0%	-13%
COc1cccc(CSc2ccc(S(=O)(=O)N3CCOCC3)cc2C(=O)NCC2CCCO2)c1OC (stereo not given)	-7%	nt	15%	-1%	-2%	nt
